Test results from PubChem BioAssay (NCI).
This is part of a sample that, as a whole, favours compounds with a hit. Of some 83,000 tested, about 20% had one in any assay.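 Growth was measured after 48 h exposure to one concentration of compound in 96-well plates. Values under 10 count as active.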 Calls of active or inactive are those of the source.

Assays:
Test in all cases: NCI-60 one-dose screen, 48 h (100 = growth as untreated, 0 = no growth, -100 = all killed)
Details in all cases: 10 µM unless noted
SR leukemia = tested on: SR leukemia
RPMI-8226 leukemia = tested on: RPMI-8226 leukemia
OVCAR-8 ovarian = tested on: OVCAR-8 ovarian
OVCAR-5 ovarian = tested on: OVCAR-5 ovarian
OVCAR-4 ovarian = tested on: OVCAR-4 ovarian
SK-OV-3 ovarian = tested on: SK-OV-3 ovarian
IGROV1 ovarian = tested on: IGROV1 ovarian
OVCAR-3 ovarian = tested on: OVCAR-3 ovarian
HS 578T breast = tested on: HS 578T breast
NCI/ADR-RES ovarian = tested on: NCI/ADR-RES ovarian

Measured: growth

Cn1cc(-c2nnc(N)nc2-c2c[nH]c3ccc(F)cc23)c2cc(F)ccc21
inactive: SR leukemia 41.1% | RPMI-8226 leukemia 65.6% | OVCAR-8 ovarian 90.3% | OVCAR-5 ovarian 109% | OVCAR-4 ovarian 98.4% | SK-OV-3 ovarian 88.4% | IGROV1 ovarian 35.7% | OVCAR-3 ovarian 78.6% | HS 578T breast 84.1% | NCI/ADR-RES ovarian 86.7%

O=C1CCC(N2C(=O)c3ccc(NS(=O)(=O)c4ccccc4OC(F)(F)F)cc3C2=O)C(=O)N1 (stereo not given)
inactive: SR leukemia 77.4% | RPMI-8226 leukemia 61% | OVCAR-8 ovarian 10.9% | OVCAR-5 ovarian 85.3% | OVCAR-4 ovarian 22.8% | SK-OV-3 ovarian 82.3% | IGROV1 ovarian 23.5% | OVCAR-3 ovarian 86.2% | HS 578T breast 13.7% | NCI/ADR-RES ovarian 19.7%

FC(F)(F)c1cc(Nc2cccc(Oc3ccc(NC4=NCCN4)nc3)c2)ccc1Cl
inactive: OVCAR-8 ovarian 30.8% | OVCAR-4 ovarian 28.2% | SK-OV-3 ovarian 71% | HS 578T breast 39.7%
active: SR leukemia -28.1% | RPMI-8226 leukemia -37.6% | OVCAR-5 ovarian 3.8% | IGROV1 ovarian -1.17% | OVCAR-3 ovarian -40.3% | NCI/ADR-RES ovarian -10.6%

CCCCCc1ccc(S(=O)(=O)Nc2cccc(-c3csc(NC(=O)CCCCCN4CCN(CCO)CC4)n3)c2)cc1
inactive: OVCAR-8 ovarian 96.7% | OVCAR-5 ovarian 91.6% | OVCAR-4 ovarian 80.8% | SK-OV-3 ovarian 96.8% | IGROV1 ovarian 84.5% | OVCAR-3 ovarian 75.6% | HS 578T breast 86.1% | NCI/ADR-RES ovarian 99.6%
active: SR leukemia -19.2% | RPMI-8226 leukemia 7.46%

COc1cc(OC)cc(C(=O)Nc2cccc(C#Cc3cccc4[nH]nc(N)c34)c2)c1
inactive: SR leukemia 16.6% | RPMI-8226 leukemia 18.6% | OVCAR-8 ovarian 31.2% | OVCAR-5 ovarian 39.5% | OVCAR-4 ovarian 53.9% | SK-OV-3 ovarian 39.1% | IGROV1 ovarian 20.4% | OVCAR-3 ovarian 12.2% | NCI/ADR-RES ovarian 34.2%
active: HS 578T breast -21.9%

Cn1cc(CNc2nc3ccc(OC/C(=C/F)CN)cc3o2)ccc1=O
inactive: SR leukemia 117% | RPMI-8226 leukemia 110% | OVCAR-8 ovarian 111% | OVCAR-5 ovarian 101% | OVCAR-4 ovarian 106% | SK-OV-3 ovarian 109% | IGROV1 ovarian 102% | OVCAR-3 ovarian 112% | HS 578T breast 103% | NCI/ADR-RES ovarian 102%

COc1ccc2c(c1)c(CC(=O)[Se]CC#N)c(C)n2C(=O)c1ccc(Cl)cc1
inactive: RPMI-8226 leukemia 20.5% | OVCAR-4 ovarian 27.7% | SK-OV-3 ovarian 34% | OVCAR-3 ovarian 13.9% | HS 578T breast 28.3%
active: SR leukemia 3.49% | OVCAR-8 ovarian 6.34% | OVCAR-5 ovarian -13.6% | IGROV1 ovarian -14.3% | NCI/ADR-RES ovarian -13.8%

CC(=O)c1ccc(Nc2nc(SCC(C)C)nc(-c3ccccc3)c2C#N)cc1
inactive: SR leukemia 110% | RPMI-8226 leukemia 111% | OVCAR-8 ovarian 70% | OVCAR-5 ovarian 109% | OVCAR-4 ovarian 103% | SK-OV-3 ovarian 79.7% | IGROV1 ovarian 88.6% | OVCAR-3 ovarian 122% | HS 578T breast 44.6% | NCI/ADR-RES ovarian 89.1%

O=C(NNc1nc2cc(F)ccc2n2c(CO)ccc12)c1cnccn1
active: SR leukemia 5.16% | SK-OV-3 ovarian 9.3% | NCI/ADR-RES ovarian 3.02%
inactive: RPMI-8226 leukemia 21% | OVCAR-8 ovarian 10.9% | OVCAR-5 ovarian 36.4% | OVCAR-4 ovarian 20.5% | IGROV1 ovarian 14.9% | OVCAR-3 ovarian 33.4% | HS 578T breast 68.3%

Cc1c(F)cc(C(N)=O)cc1NCC(=O)Nc1ccc([N+](=O)[O-])cc1
inactive: SR leukemia 107% | RPMI-8226 leukemia 110% | OVCAR-8 ovarian 99.8% | OVCAR-5 ovarian 89.5% | OVCAR-4 ovarian 67.8% | SK-OV-3 ovarian 106% | IGROV1 ovarian 80.1% | OVCAR-3 ovarian 96.7% | HS 578T breast 88.4% | NCI/ADR-RES ovarian 96.6%

O=C(NNc1nc2cc(F)ccc2n2c(CN3CCC(O)C3)ccc12)c1cnccn1 (stereo not given)
active: SR leukemia 6.32% | SK-OV-3 ovarian 8.37% | NCI/ADR-RES ovarian 2.49%
inactive: RPMI-8226 leukemia 27.4% | OVCAR-8 ovarian 13.8% | OVCAR-5 ovarian 41.4% | OVCAR-4 ovarian 18.9% | IGROV1 ovarian 18.2% | OVCAR-3 ovarian 34.9% | HS 578T breast 75.9%

C#CCNC1CCC(c2csc(C#C)n2)=C1C (stereo not given)
active: SR leukemia 2.46% | RPMI-8226 leukemia -28.1% | IGROV1 ovarian -63.6% | OVCAR-3 ovarian -21.9%
inactive: OVCAR-8 ovarian 40.5% | OVCAR-5 ovarian 76% | OVCAR-4 ovarian 90.3% | SK-OV-3 ovarian 92.7% | HS 578T breast 90.7% | NCI/ADR-RES ovarian 33.9%

COc1cc2nc(Cl)nc(Nc3cccc(C4=Nc5c(N)nc(N)nc5NC(c5ccc6c(c5)OCO6)C4)c3)c2cc1OC (stereo not given)
inactive: SR leukemia 10.3% | RPMI-8226 leukemia 41.7% | OVCAR-8 ovarian 68.2% | OVCAR-5 ovarian 112% | OVCAR-4 ovarian 97% | SK-OV-3 ovarian 112% | IGROV1 ovarian 77.6% | OVCAR-3 ovarian 63.5% | HS 578T breast 82.7% | NCI/ADR-RES ovarian 93.1%

CC(C)(C)c1ccc(C(=O)Nc2sc3c(c2C(N)=O)CC/C(=N\O)C3)cc1
inactive: OVCAR-8 ovarian 15.8% | OVCAR-5 ovarian 26.6% | OVCAR-4 ovarian 10% | SK-OV-3 ovarian 35.1% | IGROV1 ovarian 27.6% | OVCAR-3 ovarian 12.6% | HS 578T breast 38.7% | NCI/ADR-RES ovarian 11.7%
active: SR leukemia 6.35% | RPMI-8226 leukemia -16.7%

Nc1nc(N)c2c(n1)NC(c1ccc(Cl)cc1)CC(c1ccc(Nc3nc(NCCO)nc(N4CCOCC4)n3)cc1)=N2 (stereo not given)
inactive: RPMI-8226 leukemia 38.9% | OVCAR-8 ovarian 72% | OVCAR-5 ovarian 96.7% | OVCAR-4 ovarian 93.8% | SK-OV-3 ovarian 103% | IGROV1 ovarian 78.8% | OVCAR-3 ovarian 73.2% | HS 578T breast 65.9% | NCI/ADR-RES ovarian 97.3%
active: SR leukemia 8.95%

CNC(=O)c1cc(N2CCc3cc(NC(=O)Nc4ccc(Cl)c(C(F)(F)F)c4)ccc32)ccn1
inactive: SR leukemia 45.8% | RPMI-8226 leukemia 33.6% | OVCAR-8 ovarian 62.8% | OVCAR-5 ovarian 106% | OVCAR-4 ovarian 55.9% | SK-OV-3 ovarian 86.6% | IGROV1 ovarian 57.8% | OVCAR-3 ovarian 51.9% | HS 578T breast 44.8% | NCI/ADR-RES ovarian 55%

O=C1Nc2ccccc2/C1=C/c1ccc(CO)n1-c1ccc(Cl)cc1
inactive: SR leukemia 35.5% | RPMI-8226 leukemia 53.2% | OVCAR-8 ovarian 85.9% | OVCAR-5 ovarian 89.8% | OVCAR-4 ovarian 89.9% | SK-OV-3 ovarian 80% | IGROV1 ovarian 48.1% | OVCAR-3 ovarian 31.7% | HS 578T breast 59% | NCI/ADR-RES ovarian 33.9%

Clc1cccc(/C=N/Nc2nc(N/N=C/c3cccc(Cl)c3Cl)nc(N3CCCCC3)n2)c1Cl
active: OVCAR-3 ovarian 8.19%
inactive: SR leukemia 33.4% | RPMI-8226 leukemia 93.4% | OVCAR-8 ovarian 72.9% | OVCAR-5 ovarian 94% | OVCAR-4 ovarian 71.5% | SK-OV-3 ovarian 105% | IGROV1 ovarian 79.6% | HS 578T breast 85% | NCI/ADR-RES ovarian 67.4%

NC(N)=Nc1ccc(Oc2cccc(Nc3cccc(C(F)(F)F)c3)c2)cn1
inactive: OVCAR-8 ovarian 45.4% | OVCAR-5 ovarian 50.4% | OVCAR-4 ovarian 24.7% | SK-OV-3 ovarian 67.8% | IGROV1 ovarian 13.8% | HS 578T breast 52.8% | NCI/ADR-RES ovarian 46.6%
active: SR leukemia -46.9% | RPMI-8226 leukemia -41.5% | OVCAR-3 ovarian -66.6%

COc1ccc(Oc2ccc(/C=N/NC(=O)CSc3nc4ccccc4c(=O)n3-c3ccc(Cl)cc3)cc2)cc1
inactive: SR leukemia 72.8% | RPMI-8226 leukemia 85.1% | OVCAR-8 ovarian 85.7% | OVCAR-5 ovarian 81.2% | OVCAR-4 ovarian 72.5% | SK-OV-3 ovarian 66.3% | IGROV1 ovarian 48.7% | NCI/ADR-RES ovarian 51.1%
active: OVCAR-3 ovarian -56.8% | HS 578T breast -4.46%

CCN1CCN(Cc2cn(-c3ccc(S(N)(=O)=O)cc3)nn2)CC1
inactive: SR leukemia 102% | RPMI-8226 leukemia 109% | OVCAR-8 ovarian 102% | OVCAR-5 ovarian 108% | OVCAR-4 ovarian 108% | SK-OV-3 ovarian 105% | IGROV1 ovarian 107% | OVCAR-3 ovarian 112% | HS 578T breast 102% | NCI/ADR-RES ovarian 111%

COc1ccc2c(c1)c(CC(=O)[Se]CCC#N)c(C)n2C(=O)c1ccc(Cl)cc1
active: SR leukemia 4.36% | OVCAR-8 ovarian 6.32% | IGROV1 ovarian -55.6% | OVCAR-3 ovarian -30.7% | HS 578T breast -14.2% | NCI/ADR-RES ovarian -1.67%
inactive: RPMI-8226 leukemia 50.9% | OVCAR-5 ovarian 29% | OVCAR-4 ovarian 31.6% | SK-OV-3 ovarian 22.3%

NS(=O)(=O)c1ccc(Nc2nc(N/N=C/c3ccccn3)nc(Nc3ccccc3)n2)cc1
active: OVCAR-8 ovarian 3.72% | OVCAR-5 ovarian 9.36% | OVCAR-4 ovarian -20.3% | SK-OV-3 ovarian -31.4% | IGROV1 ovarian -30.3% | OVCAR-3 ovarian -15.8% | HS 578T breast -18.8%
inactive: SR leukemia 12.5% | RPMI-8226 leukemia 36.6% | NCI/ADR-RES ovarian 49%

COC(=O)c1ccc(NC2=C/C(=N/S(=O)(=O)c3ccc(C(=O)O)cc3)c3ccccc3C2=O)cc1
inactive: OVCAR-5 ovarian 18.8% | SK-OV-3 ovarian 106% | IGROV1 ovarian 11.3%
active: SR leukemia 0.0887% | RPMI-8226 leukemia 2.88% | OVCAR-8 ovarian 9.15% | OVCAR-4 ovarian -56.5% | OVCAR-3 ovarian -28.6% | HS 578T breast -13.6% | NCI/ADR-RES ovarian 4.23%

O=S(=O)(NCCCNc1nccc(-c2[nH]c(-c3ccccc3)nc2-c2ccc(Cl)c(O)c2)n1)c1cccc(F)c1
inactive: SR leukemia 39.4% | RPMI-8226 leukemia 41.1% | OVCAR-8 ovarian 50.1% | OVCAR-5 ovarian 85.4% | OVCAR-4 ovarian 71.8% | SK-OV-3 ovarian 105% | IGROV1 ovarian 57.9% | OVCAR-3 ovarian 60.3% | HS 578T breast 96.2% | NCI/ADR-RES ovarian 73.2%

N#Cc1cnc2ccc(-c3cnc(N)nc3)cc2c1N1CCc2cc(F)c(Cl)cc21
inactive: OVCAR-8 ovarian 12% | OVCAR-5 ovarian 19.8% | OVCAR-4 ovarian 12.3%
active: SR leukemia 8.58% | RPMI-8226 leukemia -16.9% | SK-OV-3 ovarian 0.148% | IGROV1 ovarian -44.6% | OVCAR-3 ovarian 8.88% | HS 578T breast -22.5% | NCI/ADR-RES ovarian 6.22%
